Experimental findings from PubChem BioAssay AID686978 (National Center for Advancing Translational Sciences (NCATS), 2013) are described below.

Among all 420,000 compounds or so, about 64,000 (15%) were called active. Another 27% or so got no clear call; they are omitted. Calls follow the shape of the dose curve; as a rule, active = well fitted inhibition curve with a large enough effect; inconclusive = small, poorly fitted or top-dose-only effect; inactive = flat fitted curve, though single readings scatter. Not all results are given here.
% is scaled to controls: 0 for no effect and ±100 for the full control effect; potency is read from the fitted curve at half-maximal effect.

The nature of the assay: qHTS for Inhibitors of human tyrosyl-DNA phosphodiesterase 1 (TDP1): qHTS in cells in absence of CPT. Also: nearly all actives have a fitted effect of over 55% in size. To be noted: DT40 Tdp1-/- hTDP1 cells, no CPT, ATP luminescence, 48 h; activity change, negative = growth inhibition: at 46.2 µM (top of the series). The procedure, abridged:
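Chicken DT40 Tdp1-/- cells stably complemented with human TDP1 were seeded at 400 cells/well with DMSO in place of 20 nM camptothecin. After compound pinning, cells grew at least 48 hr at 37 °C; viability read by CellTiter-Glo luminescence.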
Regarding `Oc1ccccc1/C=N/n1c(-c2cccs2)n[nH]c1=S`, the “activity change, negative = growth inhibition” value is -9.3% (inactive). Regarding `O=C(Nc1ccccc1)N[C@H]1C[C@H](C(=O)O)Nc2cc(Cl)cc(Cl)c21`, the “activity change, negative = growth inhibition” value is -8.72% (inactive). Same read-out and setting: the same measure for `CSc1ccc(S(=O)(=O)NC2CCCCC2)cc1`: -7.18% (inactive).

As to `Cc1csc(NC(=O)CSc2nnc(-c3cccnc3)o2)n1`, the “activity change, negative = growth inhibition” value was 4.46% (inactive). For `COc1ccc(S(=O)(=O)N(C)C[C@H]2Oc3c(NC(=O)Nc4ccc5c(c4)OCO5)cccc3C(=O)N([C@H](C)CO)C[C@@H]2C)cc1`, the Potency was 20.6 µM (active). As for `CCc1ccccc1NC(=O)[C@@H]1CCC(=O)N1C1OC(=O)c2c1ccc(OC)c2OC` (stereo partly specified), the “activity change, negative = growth inhibition” value is 4.6% (inactive). Still for that read-out and setting: with `O=C(O)CSCc1ccc(C(=O)O)o1` the figure was 11.8% (inactive). Regarding `CS(=O)(=O)N(Cc1nc2sc3c(c2c(=O)[nH]1)CCCC3)C1CCCCC1`, the Potency is 23.1 µM (active). On to `Cc1cccn2c(=O)c3cc(C(=O)NCCN4CCOCC4)c(=N)n(Cc4cccnc4)c3nc12`, for which the Potency was 8.2 µM (active). For `CC(=O)c1sc(N/N=C\c2ccc(C)cc2)nc1C`, the “activity change, negative = growth inhibition” value is -6.34% (inactive). The same measure, in the same setting: with `COc1ccc(/C=C(\NC(=O)c2ccccc2)C(=O)NCCN2CCOCC2)cc1OC` the figure was -21.7% (inactive); with `CC(C)c1nnc(NC(=O)COC(=O)/C=C/c2ccc([N+](=O)[O-])cc2)s1`, -1.16% (inactive). For `Cn1nnc(NC(=O)CSc2ncn[nH]2)n1`, the “activity change, negative = growth inhibition” value was -0.455% (inactive). Consider `CC(C)Oc1ccc(CCc2n[nH]c(=S)n2Cc2ccccc2)cc1`, for which the Potency is 20.6 µM (active). In the case of `NS(=O)(=O)c1ccc(CCNC(=O)CCCCCn2c(=O)[nH]c3ccccc3c2=O)cc1`, the “activity change, negative = growth inhibition” value was -12.8% (inactive). Same read-out and setting: with `Cc1noc(C)c1CCC(=O)N1CCCC(CO)(Cc2ccccc2)C1` (stereo unspecified) the figure was -5.73% (inactive). Consider `CC(NC(=O)COC(=O)Cn1cc(C(F)(F)F)ccc1=O)c1ccccc1` (stereo unspecified), for which the “activity change, negative = growth inhibition” value is 3.95% (inactive). The same measure, in the same setting: with `O=C(CN1C(=O)C2C3C=CC(C3)C2C1=O)NCCc1ccccc1Cl` (stereo unspecified) the figure was -9.82% (inactive); with `O=C(CSc1nnc2n1CCCN2)c1ccccc1`, 17.1% (inactive). As for `Cc1[nH]c2ccccc2c1C(=O)COC(=O)C(C)C`, the “activity change, negative = growth inhibition” value was -19% (inactive). Still for that read-out and setting: the same measure for `Cc1cccc(C(=O)NCC(=O)OCC(=O)N2CC3(C)CC2CC(C)(C)C3)c1` (stereo unspecified): 2.52% (inactive); for `O=Cc1c(Nc2ccccc2Cl)nc2ccccn2c1=O`: -16.3% (inactive). As for `Clc1cccc[n+]1CCCC[n+]1ccccc1Cl`, the “activity change, negative = growth inhibition” value was -8.35% (inactive). Same read-out and setting: the same measure for `O=C(O)CC(c1ccccc1)n1cnnn1` (stereo unspecified): -13.6% (inactive); for `Cc1ccc(S(=O)(=O)NC(=O)c2cccc(C)c2)cc1`: 0.889% (inactive). On to `C/C(=N\NC(=S)NC(C)C)c1ccc(C(C)(C)C)cc1`, for which the Potency is 20.6 µM (active). Turning to `NC(CSC12CC3CC(CC(C3)C1)C2)C(=O)O` (stereo unspecified), the “activity change, negative = growth inhibition” value is -1.44% (inactive). For the compound `COc1cc2c(C(=O)O)c(C)n(C)c2c2ccccc12`, the “activity change, negative = growth inhibition” value is 25.6% (inactive). With `CC(=O)c1cccc(NC(=S)N2CCN(S(C)(=O)=O)CC2)c1`, the “activity change, negative = growth inhibition” value was 2.42% (inactive). `OCCC1CN(Cc2cccn2-c2nccs2)CCN1CCc1ccccc1` (stereo unspecified): the “activity change, negative = growth inhibition” value is -21.4% (inactive).

In the case of `COC(=O)Cc1c(-c2[nH]c3ccccc3c2CC(=O)OC)[nH]c2ccccc12`, the Potency was 14.6 µM (active).

`COc1cccc(C(=O)c2cc3ccc(O)cc3oc2=O)c1`: the “activity change, negative = growth inhibition” value is -21.7% (inactive).

As for `CSCCC(NS(=O)(=O)c1ccc(C)cc1)C(=O)N1CCCC1` (stereo unspecified), the “activity change, negative = growth inhibition” value is -3.98% (inactive).

On to `CC1CCN(C(=O)COC(=O)c2cc(S(=O)(=O)N3CCOCC3)ccc2Cl)CC1`, for which the “activity change, negative = growth inhibition” value is -25.4% (inactive). In the case of `Cc1cc(N2CCN(c3cccc(C(F)(F)F)c3)CC2)n2nc(-c3ccccc3)nc2n1`, the “activity change, negative = growth inhibition” value was 0.913% (inactive).

Take `CCc1cccc(OC2OC(CO)C(O)C(O)C2NC(C)=O)c1` (stereo unspecified): the “activity change, negative = growth inhibition” value was -2.2% (inactive). The same measure, in the same setting: with `O=C(O)C(c1ccccc1)C1(O)CCCCC1` (stereo unspecified) the figure was -7.94% (inactive); with `Cc1ccc(C(=O)CSc2nnc(Cn3nnc4ccccc43)n2C)cc1`, -16.1% (inactive). With `COc1ccc(C(C(=O)NCC2CCCO2)N(C(=O)Cn2nnc3ccccc32)c2ccc(NC(C)=O)cc2)cc1OC` (stereo unspecified), the “activity change, negative = growth inhibition” value is -15.5% (inactive). `CCn1cc(C(=O)N2CCN(c3cc(Cl)ccc3C)CC2)c(=O)c2cc(S(=O)(=O)N3CCCC3)ccc21`: the Potency was 25.9 µM (active).

As to `Cc1ccc(C)c(NC(=O)c2cc(-c3cc(C)cc(C)c3O)n[nH]2)c1`, the Potency is 13 µM (active). For `Cc1ccc(NS(=O)(=O)c2ccc(N/N=C/c3ccccc3OCC(=O)O)c([N+](=O)[O-])c2)c(C)c1`, the “activity change, negative = growth inhibition” value was -4.92% (inactive).

As for `Cc1ccc(S/C(=N\S(=O)(=O)c2ccc(Cl)cc2)c2ccccc2)cc1`, the Potency was 10.3 µM (active). On to `Cc1cc(=O)[nH]c(N/N=C/c2ccc3c(c2)OCCO3)n1`, for which the “activity change, negative = growth inhibition” value is 16.8% (inactive).

With `CNC(=O)c1sc(Nc2ccc(OCc3ccccc3)cc2)nc1C`, the Potency is 13 µM (active). Regarding `CCOc1c(OC)cc(C2C(C#N)=C(N)Oc3n[nH]c(-c4ccncc4)c32)cc1OC` (stereo unspecified), the “activity change, negative = growth inhibition” value was -6.03% (inactive). Still for that read-out and setting: the same measure for `O=C(CN1CCN(c2nc(-c3ccccc3)cs2)CC1)NCc1ccc2c(c1)OCO2`: -25.4% (inactive). Take `CCOCCCNC(=O)c1cn(CC(C)C)c(=O)c2c1c1ccccc1n2C`: the “activity change, negative = growth inhibition” value was -21.2% (inactive). With `O=C1CCC(C(=O)N2CCC(O)(c3ccccc3)CC2)CN1CCc1ccccc1` (stereo unspecified), the “activity change, negative = growth inhibition” value was -9.99% (inactive). Take `COC(=O)COc1ccc2c(c1C)O/C(=C\c1ccco1)C2=O`: the “activity change, negative = growth inhibition” value is -27.7% (inactive). `COc1ccc(OCCC(=O)c2ccc(OC)cc2)cc1`: the Potency is 2.59 µM (active). For `Cc1cc(-c2n[nH]c(=S)n2/N=C/C(Br)=C/c2ccccc2)n[nH]1`, the Potency was 2.06 µM (active). Take `Cc1ccc(Cl)cc1NC(=O)CSc1nccn1C`: the “activity change, negative = growth inhibition” value is -0.404% (inactive). In the case of `CC(=O)CC[C@@H](C)O[C@@H]1OC(C)[C@H](O)CC1O` (stereo partly specified), the “activity change, negative = growth inhibition” value is -3.14% (inactive).

As for `CC(=O)NS(=O)(=O)c1ccc(N/C(N)=N/c2nc(C)cc(C)n2)cc1`, the “activity change, negative = growth inhibition” value was 4.16% (inactive). As to `C=CCn1c(=O)c(C(=O)Nc2ncccc2O)c(O)c2ccccc21`, the “activity change, negative = growth inhibition” value was -18.9% (inactive).

For `CCOC(=O)N1CCN(C(=O)C(C)NC(=O)c2ccco2)CC1` (stereo unspecified), the “activity change, negative = growth inhibition” value is 1.25% (inactive). Take `CCOC(=O)c1cc2cc(OC)ccc2n1C1CCN(C)CC1`: the Potency was 18.4 µM (active). With `COc1ccc2c(c1)SC(C)CC2=O` (stereo unspecified), the “activity change, negative = growth inhibition” value was -6.21% (inactive). Same read-out and setting: with `CCc1ccc(N2C(=O)CN(S(=O)(=O)CC)CC2(C)C(=O)NC2CCCCC2)cc1` (stereo unspecified) the figure was -19.8% (inactive). On to `O=S(=O)(c1cccs1)N1CCN(Cc2ccccc2)CC1`, for which the “activity change, negative = growth inhibition” value was -5.85% (inactive).

`COc1cc(/C=C2/SC(=S)N(Cc3ccccc3)C2=O)cc(OC)c1O`: the “activity change, negative = growth inhibition” value is -27.9% (inactive). Consider `CCOc1ccc(CN2CCN(Cc3ccon3)CC2CCO)cc1` (stereo unspecified), for which the “activity change, negative = growth inhibition” value is -4.58% (inactive). Consider `C[C@H](CO)N1C[C@H](C)[C@@H](CN(C)C(=O)NC2CCCCC2)Oc2ccc(NC(=O)c3ccncc3)cc2C1=O`, for which the “activity change, negative = growth inhibition” value was 3.93% (inactive). The same measure, in the same setting: with `CCN(CC)S(=O)(=O)c1cc(C(=O)Nc2ccccn2)ccc1C` the figure was -24.1% (inactive); with `CC(C)(C)NC(=O)C(=O)NCc1ccncc1`, -15.4% (inactive); with `CCOc1cc(CN2CCCC(CO)(Cc3ccc(F)cc3F)C2)ccc1OC` (stereo unspecified), -19.8% (inactive). With `CC1CCc2c(nc3ncnn3c2Nc2ccc(OC(F)(F)F)cc2)C1` (stereo unspecified), the Potency was 20.6 µM (active). On to `Cn1c(=O)c2c(nc(N/N=C/c3cccs3)n2Cc2ccc(Br)cc2)n(C)c1=O`, for which the Potency was 23.1 µM (active). In the case of `COc1ccc(CNC(=O)C(NS(=O)(=O)c2cccc3nsnc23)C(C)C)cc1` (stereo unspecified), the “activity change, negative = growth inhibition” value is 0.675% (inactive).

Regarding `COc1ccc(NC(=O)CNc2cc(S(=O)(=O)N3CCOCC3)ccc2N2CCOCC2)c(OC)c1`, the “activity change, negative = growth inhibition” value is 2.99% (inactive).
